For 30 compounds, Inhibition results are on record in ChEMBL document CHEMBL4513146, “CO-ADD screening of Karazin Kharkiv National University (Ukraine) compounds”.

Entries with a potency or affinity are not part of this list.

The subject of one assay is Klebsiella pneumoniae. The following applies: Concentration 32 ug.mL-1;; ASSAY_TEST Inhibition of Bacterial Growth; detection method Absorption (OD600); MEDIA CAMHB; plate type 384well; NBS; CORNING #3640; time 18 hr.
A further assay concerns Candida albicans. The following applies: Concentration 32 ug.mL-1; ASSAY_TEST Inhibition of Fungal Growth; detection method Absorption (OD530).
Another assay relates to Cryptococcus neoformans. The following applies: Concentration 32 ug.mL-1; ASSAY_TEST Inhibition of Fungal Growth; detection method Resazurin; Absorption (OD600-OD570); plate type 384well; NBS; CORNING #3640.

By Inhibition is commonly meant the drop in the measured response relative to a control, in per cent. As to `CCCNC(=O)CSc1nnc2c(=O)n(-c3ccc(F)cc3)ccn12`, the Inhibition is 12.9% in the assay on Klebsiella pneumoniae, 2.11% with Candida albicans and -15.58% in the assay with Cryptococcus neoformans.
For the compound `CCOc1ccc(-c2nc(CSc3nc4ccccc4n4c(C)nnc34)c(C)o2)cc1`, the Inhibition is given as 11.43% in the assay with Klebsiella pneumoniae, 1.94% with Candida albicans and -16.17% in the assay on Cryptococcus neoformans.
In the case of `COc1cccc(CN(c2cccc(F)c2)S(=O)(=O)c2ccc3nnc(C)n3c2)c1`, the Inhibition in the assay on Klebsiella pneumoniae is 3.28%; with Candida albicans it was 3.11%; in the assay with Cryptococcus neoformans, -1.07%.
For the compound `CSc1ccc(CNC(=O)CCc2nnc3c(N4CCCCC4)nc4ccccc4n23)cc1`, the Inhibition in the assay on Klebsiella pneumoniae was 12.88%; with Candida albicans, 3.51%; in the assay on Cryptococcus neoformans, -30.87%.
As for `CCOc1ccc(-n2ccn3c(SC(CC)C(=O)Nc4ccc(C(C)C)cc4)nnc3c2=O)cc1` (stereo not given), the figures for the Inhibition in the assay with Klebsiella pneumoniae, with Candida albicans and in the assay with Cryptococcus neoformans were 9.42%, 6.16% and -12.9%, respectively.
With `CCCCOc1ccc(-c2cc3c4nnc(SCC(=O)Nc5c(C)cccc5C)n4ccn3n2)cc1`, the Inhibition with Klebsiella pneumoniae is reported as 2.94%; with Candida albicans, 28.25%; in the assay with Cryptococcus neoformans, -13.35%.
On the same counts, the results for `CCCCOc1ccc(-c2cc3c4nnc(SCC(=O)Nc5cccc(C#N)c5)n4ccn3n2)cc1` are -0.44%, 7.68% and -23.71%.
For `COc1ccc(NC(=O)c2ccc3nn(CC(=O)Nc4ccc(C(C)C)cc4)c(=O)n3c2)cc1` the same measures were 5.27%, 10.58% and -13.36%.
With `O=C(CSc1nnc2c(=O)n(-c3ccc(F)cc3)ccn12)N1CCN(c2ccc(F)cc2)CC1`, the Inhibition in the assay with Klebsiella pneumoniae is recorded as -5.39%; with Candida albicans, -0.55%; with Cryptococcus neoformans, -6.2%.
Consider `Cc1ccc(C)c(NC(=O)Cn2nc3c(Sc4ccccc4)nccn3c2=O)c1`, for which the Inhibition with Klebsiella pneumoniae is given as 3.53%; with Candida albicans it was 1.24%; in the assay on Cryptococcus neoformans, -8.99%.
Take `O=C(Cn1nc2ccc(-c3ccccc3)nn2c1=O)Nc1ccc(F)cc1`: the Inhibition was 7.53% in the assay with Klebsiella pneumoniae, 0.88% in the assay with Candida albicans and -10.36% with Cryptococcus neoformans.
For `COc1ccc(NC(=O)Cn2nc3c(N4CCOCC4)nccn3c2=O)c(OC)c1` the same measures were 20.77%, 0.63% and -16.42%.
Consider `CCOC(=O)c1ccc(NC(=O)Cn2nc3c4cc(-c5ccc(C)cc5)nn4ccn3c2=O)cc1`, for which the results for the Inhibition in the assay with Klebsiella pneumoniae, in the assay on Candida albicans and in the assay with Cryptococcus neoformans were -1.86%, 7.19% and -28.56%, respectively.
As to `O=C(CSc1nnc2c(=O)n(-c3ccccc3)ccn12)c1ccc(F)cc1`, the Inhibition in the assay with Klebsiella pneumoniae is 11%; in the assay on Candida albicans, 4.07%; with Cryptococcus neoformans, -7.83%.
With `Cc1ccc(NC(=O)Cn2nc3ccc(SC4CCCCC4)nn3c2=O)cc1C`, the Inhibition in the assay with Klebsiella pneumoniae was -2.51%; with Candida albicans it was 4.67%; in the assay on Cryptococcus neoformans it was -21.19%.
On to `CC(C)CCNC(=O)CSc1nnc2c(=O)n(-c3ccc(F)cc3)ccn12`, for which the Inhibition in the assay on Klebsiella pneumoniae is given as 11.65%; in the assay with Candida albicans, 4.94%; with Cryptococcus neoformans it was -13.8%.
For the compound `COc1cccc(-n2ccn3c(SCC(=O)c4c[nH]c5ccc(OC)cc45)nnc3c2=O)c1`, the Inhibition was 12.06% in the assay on Klebsiella pneumoniae, 5.77% with Candida albicans and -34.12% in the assay on Cryptococcus neoformans.
As for `Cc1ccc(CN(c2ccc(F)cc2)S(=O)(=O)c2ccc3nnc(C)n3c2)cc1`, the values for the Inhibition in the assay with Klebsiella pneumoniae, in the assay on Candida albicans and in the assay with Cryptococcus neoformans were -1.29%, 5.66% and -6.24%, respectively.
Consider `Cc1ccc(CN(c2cc(C)cc(C)c2)S(=O)(=O)c2cccn3c(C)nnc23)cc1`, for which the values for the Inhibition with Klebsiella pneumoniae, in the assay on Candida albicans and in the assay with Cryptococcus neoformans were 1.08%, -0.03% and -12.99%, respectively.
As to `COc1ccc2[nH]cc(C(=O)CSc3nnc4c(=O)n(-c5ccc(F)cc5)ccn34)c2c1`, the Inhibition is 12.89% in the assay on Klebsiella pneumoniae, 3.24% with Candida albicans and -7.69% with Cryptococcus neoformans.
As to `COC(=O)c1ccccc1NC(=O)Cn1nc2c3cc(-c4ccc(OC)cc4)nn3ccn2c1=O`, the Inhibition with Klebsiella pneumoniae is given as 20.11%; in the assay on Candida albicans, 0.77%; in the assay with Cryptococcus neoformans, -26.84%.
On to `Cc1ccc2c(c1)N(C(=O)Cn1nc3ccc(SC(C)(C)C)nn3c1=O)CCO2`, for which the Inhibition in the assay on Klebsiella pneumoniae was 14.93%; in the assay on Candida albicans, 9.3%; in the assay on Cryptococcus neoformans, -18.35%.
For `Cc1ccc(-c2ccc3nn(CC(=O)Nc4ccc(Cl)cc4F)c(=O)n3n2)cc1`, the figures for the Inhibition in the assay on Klebsiella pneumoniae, in the assay on Candida albicans and with Cryptococcus neoformans were 13.29%, -0.74% and -20.92%, respectively.
For `Cc1ccc(Cn2nc3c(=O)n(-c4cccc(Cl)c4C)ccn3c2=O)cc1` the same measures were 10.23%, 6.45% and -17.53%.
For `CCc1ccc(NC(=O)Cn2nc3cc(C)nc(Nc4ccc(F)c(C)c4)n3c2=O)cc1` the same measures were 8.35%, 8.83% and -9.39%.
In the case of `O=c1n(Cc2cccc(C(F)(F)F)c2)nc2c(S(=O)(=O)N3CCCC3)cccn12`, the Inhibition in the assay with Klebsiella pneumoniae was 13.65%; in the assay on Candida albicans, 1.01%; with Cryptococcus neoformans, -8.52%.
For `COc1cccc(Oc2nccn3c(=O)n(CC(=O)Nc4ccc(C(C)C)cc4)nc23)c1` the same measures were -4.77%, 3.55% and -2.79%.
For `CCOc1ccccc1NC(=O)Cn1nc2c(Sc3cccc(C)c3)nccn2c1=O` the same measures were 9.01%, 0.35% and -13.32%.
As to `Cc1nnc2ccc(S(=O)(=O)N(Cc3ccccc3F)c3ccc(Cl)cc3)cn12`, the Inhibition in the assay on Klebsiella pneumoniae is -3.84%; in the assay on Candida albicans, 0.4%; with Cryptococcus neoformans, -8.97%.
On to `COc1ccc(CNC(=O)CCc2nnc3ccc(-c4ccccc4)nn23)cc1OC`, for which the Inhibition in the assay on Klebsiella pneumoniae was 15.01%; in the assay with Candida albicans it was -1.16%; in the assay on Cryptococcus neoformans it was -12.03%.
